Results on eight compounds are retold here after PubChem BioAssay (NCATS).

Results filed as inconclusive are left out. Calls of active or inactive are those of the source. Unless noted, the call rests on the fitted dose curve; in most records, active means well fitted curve in the direction sought with a large enough effect; inconclusive means small, poorly fitted or top-dose-only effect, or another doubt; inactive means no such curve, though single readings can be large; an effect the other way counts as inactive or inconclusive.

Assay [1] is described as follows: P-glycoprotein substrates identified in KB-8-5-11 adenocarcinoma cell line, qHTS therapeutic library screen (AID 1346987). Further: nearly all actives have a fitted effect of over 65% in size. Further: potency means the concentration at half of the fitted maximal effect. On activity change, negative = cytotoxicity: on the % scale 0 is the no-effect control and ±100 the full control effect. The essentials: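 Luminescence from CellTiter-Glo, read 5 min after addition, quantified survival of KB-8-5-11 (P-gp-overexpressing) cells exposed to compounds for 72 h. AC50 was derived from concentration-response curves.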
Assay [2] is described as follows: Primary qHTS for inhibitors of nuclear receptor binding SET domain protein 2 (NSD2) in an isogenic RCH-ACV NSD2 p.E1099K mutant (9B) (AID 1645876). Further: nearly all actives have a fitted effect of over 70% in size. Further: potency means the concentration at half of the fitted maximal effect.
The nature of assay [3]: Primary qHTS for inhibitors of nuclear receptor binding SET domain protein 2 (NSD2) in an RCH-ACV wild type WT cells (2C) (AID 1645877). Further: nearly all actives have a fitted effect of over 70% in size. Further: potency means the concentration at half of the fitted maximal effect.
A short description of assay [4]: Primary redox qHTS assay for identification of artifact compounds. (AID 1845223).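 Further: 0% = DMSO and 100% = reference compound.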 The essentials:
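Redox-cycling detection via DTT (250 uM final) oxidation coupled to Amplex Red (25 uM)/HRP (250 mU/mL) in HBSS. 15 min preincubation plus 30 min after DTT, room temperature. Ex/Em 525/598 nm; 4-parameter Hill fit against DMSO and 10 uM DA3003.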

For another assay, the system named is HEK293. As to the kind of experiment: Cytotoxic Profiling of Annotated Libraries Using Quantitative High-Throughput Screening (AID 1296008). Further: nearly all actives have a fitted effect of over 60% in size. Further: potency means the concentration at half of the fitted maximal effect. On max response: on the % scale 0 is the no-effect control and ±100 the full control effect. The conditions noted are these: Five cell lines viability, CellTiter-Glo ATP luminescence, 48-72 h; max response: stronger effect = lower value. The essentials:
(§1)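 Compounds were pin-transferred onto cells and incubated 48 or 72 hr at 37 degree Celsius, 95% humidity. CellTiter-Glo was added, plates sat 10 min at room temperature, then ATP-coupled luminescence was imaged as the viability read-out.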

The next assay relates to HeLa. As to the kind of experiment: Primary qHTS to identify gynecologic anti-cancer compounds using libraries of approved drugs and bioactive compounds (AID 1345084). Further: nearly all actives have a fitted effect of over 55% in size. Further: potency means the concentration at half of the fitted maximal effect. On activity change, negative = cytotoxicity: on the % scale 0 is the no-effect control and ±100 the full control effect. The settings on record: Gynecologic cancer cell panel viability, ATPlite luminescence, 48 h; series mostly up to 57.5 µM. The essentials:
(§2)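 Five-concentration response, 48 h; readout is ATP-driven luciferase luminescence.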

The subject of the next assay is SKOV3. The assay is described as above. The conditions noted are these: Gynecologic cancer cell panel viability, ATPlite luminescence, 48 h; series mostly up to 57.5 µM. The essentials:
as §2

Assay [5] deals with Catechol O-methyltransferase (Homo sapiens) (UniProt P21964). As to the kind of experiment: Confirmatory Screen for Target Class Profiling of Small Molecule Inhibitors of Methyltransferases (AID 1745852). On activity change, negative = inhibition: on the % scale 0 is the no-effect control and ±100 the full control effect. The conditions noted are these: MTase-Glo luminescence, SAH detection, recombinant enzyme; measured here: COMT max response; stronger effect = lower value.
The target in assay [6] is Guanidinoacetate N-methyltransferase (Homo sapiens) (UniProt Q14353). The assay is described as above. The conditions noted are these: activity change, negative = inhibition: at 57.3 µM (top of the series) unless noted.
For assay [7], the target named is Nicotinamide N-methyltransferase (Homo sapiens) (UniProt P40261). The assay is described as above. The conditions noted are these: MTase-Glo luminescence, SAH detection, recombinant enzyme; measured here: NNMT max response; stronger effect = lower value.
Assay [8] addresses Phenylethanolamine N-methyltransferase (Homo sapiens) (UniProt P11086). The assay is described as above. The settings on record: MTase-Glo luminescence, SAH detection, recombinant enzyme; measured here: PNMT max response; stronger effect = lower value.
Assay [9] deals with Cytochrome P450 2D6 (Homo sapiens) (UniProt P10635). As to the kind of experiment: Cytochrome P450 family 2 subfamily D member 6 (CYP2D6) small molecule antagonists: luciferase biochemical (cell-free) qHTS assay (AID 1645840; active means well fitted curve in the direction sought with a large enough effect in the repeat runs; an effect the other way counts as inactive or inconclusive; further: potency means the concentration at half of the fitted maximal effect; nearly all actives have a fitted effect of over 55% in size). The essentials:
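P450-Glo CYP2D6 system: proluciferin substrate converted by enzyme to luciferin, read by luminescence proportional to activity. Enzyme-substrate mix with compound 10 min at room temperature, then NADPH regeneration 1 h before detection reagent.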

Assay [10] has as its target Cytochrome P450 2C9 (Homo sapiens) (UniProt P11712). As to the kind of experiment: Cytochrome P450 family 2 subfamily C member 9 (CYP2C9) small molecule antagonists: luciferase biochemical (cell-free) qHTS assay (AID 1645842; active means well fitted curve in the direction sought with a large enough effect in the repeat runs; an effect the other way counts as inactive or inconclusive; further: on the % scale 0 is the no-effect control and ±100 the full control effect; nearly all actives have a fitted effect of over 55% in size). The essentials:
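P450-Glo CYP2C9 system: proluciferin substrate with enzyme in mix containing 0.4% BSA, 10 min at room temperature, then NADPH regeneration solution added and incubated 1 h at 37C. Detection reagent stopped reaction; luminescence read after 20 min as RLU.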

In assay [11] the test system is HaCat. As to the kind of experiment: Cytotoxic Profiling of Annotated Libraries Using Quantitative High-Throughput Screening (AID 1296008). Further: nearly all actives have a fitted effect of over 60% in size. Further: potency means the concentration at half of the fitted maximal effect. The conditions noted are these: Five cell lines viability, CellTiter-Glo ATP luminescence, 48-72 h; max response: stronger effect = lower value. The essentials:
as §1

Another assay deals with KB-3-1. The description is as above. The settings on record: Five cell lines viability, CellTiter-Glo ATP luminescence, 48-72 h; max response: stronger effect = lower value. The essentials: as §1
A further assay deals with CRL-7250. Description: qHTS assay to identify novel small-molecules to repurpose for Merkel cell carcinoma treatment (AID 1296009). Further: nearly all actives have a fitted effect of over 60% in size. The settings on record: MCC and control cell lines, CellTiter-Glo viability, 72 h; series mostly up to 92 µM. The essentials:
(§3)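 Viability readout: ATP luminescence (CellTiter-Glo) after 72 hr drug exposure at 37 degree celsius. Dose-response format was 8 points for NPC and 11 points for MIPE; data normalized to in-plate controls.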

Assay [12] concerns HACAT. Described as above. The settings on record: MCC and control cell lines, CellTiter-Glo viability, 72 h; at 44.8 µM (top of the series) unless noted. The essentials: as §3
A further assay deals with NIH3T3. The assay is described as above. The settings on record: MCC and control cell lines, CellTiter-Glo viability, 72 h; at 44.8 µM (top of the series) unless noted. The essentials: as §3

Sequence of Cytochrome P450 2D6 (Homo sapiens) (P10635 whole entry, looked up): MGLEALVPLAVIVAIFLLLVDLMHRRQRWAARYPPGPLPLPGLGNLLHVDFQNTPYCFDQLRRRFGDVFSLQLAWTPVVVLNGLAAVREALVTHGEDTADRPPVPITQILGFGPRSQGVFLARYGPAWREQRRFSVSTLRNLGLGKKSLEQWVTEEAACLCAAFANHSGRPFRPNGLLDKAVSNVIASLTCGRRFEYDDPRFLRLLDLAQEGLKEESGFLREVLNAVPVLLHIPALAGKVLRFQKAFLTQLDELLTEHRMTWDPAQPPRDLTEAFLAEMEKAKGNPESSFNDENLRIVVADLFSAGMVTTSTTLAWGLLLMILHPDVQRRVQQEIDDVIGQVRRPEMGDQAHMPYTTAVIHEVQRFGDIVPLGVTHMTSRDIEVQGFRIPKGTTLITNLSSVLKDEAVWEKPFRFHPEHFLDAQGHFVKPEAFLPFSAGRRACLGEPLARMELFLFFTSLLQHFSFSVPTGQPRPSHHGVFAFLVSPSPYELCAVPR
Sequence of Cytochrome P450 2C9 (Homo sapiens) (P11712 whole entry, looked up): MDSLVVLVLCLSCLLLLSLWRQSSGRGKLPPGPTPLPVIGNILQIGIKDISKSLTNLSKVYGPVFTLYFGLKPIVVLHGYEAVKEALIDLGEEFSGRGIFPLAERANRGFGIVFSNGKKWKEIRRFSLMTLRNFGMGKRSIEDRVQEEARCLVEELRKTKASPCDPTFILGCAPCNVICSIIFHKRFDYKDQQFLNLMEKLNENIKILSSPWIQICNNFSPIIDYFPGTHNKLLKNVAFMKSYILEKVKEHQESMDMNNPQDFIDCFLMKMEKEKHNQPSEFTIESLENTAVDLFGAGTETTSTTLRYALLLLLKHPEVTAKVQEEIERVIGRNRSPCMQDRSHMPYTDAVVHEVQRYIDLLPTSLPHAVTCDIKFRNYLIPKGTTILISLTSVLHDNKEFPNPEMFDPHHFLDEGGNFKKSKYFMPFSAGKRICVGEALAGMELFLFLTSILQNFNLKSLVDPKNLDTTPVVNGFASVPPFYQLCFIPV
Sequence of Phenylethanolamine N-methyltransferase (Homo sapiens) (P11086 whole entry, looked up): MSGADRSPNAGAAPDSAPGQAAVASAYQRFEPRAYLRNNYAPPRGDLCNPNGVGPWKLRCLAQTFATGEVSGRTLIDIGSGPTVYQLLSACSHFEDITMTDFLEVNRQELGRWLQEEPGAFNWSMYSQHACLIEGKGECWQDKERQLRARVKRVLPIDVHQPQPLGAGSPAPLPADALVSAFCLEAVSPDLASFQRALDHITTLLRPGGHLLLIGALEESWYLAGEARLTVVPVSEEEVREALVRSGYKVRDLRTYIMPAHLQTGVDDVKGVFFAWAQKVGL
Sequence of Catechol O-methyltransferase (Homo sapiens) (P21964 whole entry, looked up): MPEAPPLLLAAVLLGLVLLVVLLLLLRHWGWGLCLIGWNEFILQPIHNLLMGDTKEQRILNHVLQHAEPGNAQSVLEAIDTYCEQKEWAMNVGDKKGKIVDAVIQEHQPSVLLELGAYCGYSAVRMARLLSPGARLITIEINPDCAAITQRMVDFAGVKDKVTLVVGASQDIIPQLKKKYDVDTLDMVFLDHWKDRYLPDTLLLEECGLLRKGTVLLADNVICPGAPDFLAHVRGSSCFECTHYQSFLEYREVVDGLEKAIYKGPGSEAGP
Sequence of Nicotinamide N-methyltransferase (Homo sapiens) (P40261 whole entry, looked up): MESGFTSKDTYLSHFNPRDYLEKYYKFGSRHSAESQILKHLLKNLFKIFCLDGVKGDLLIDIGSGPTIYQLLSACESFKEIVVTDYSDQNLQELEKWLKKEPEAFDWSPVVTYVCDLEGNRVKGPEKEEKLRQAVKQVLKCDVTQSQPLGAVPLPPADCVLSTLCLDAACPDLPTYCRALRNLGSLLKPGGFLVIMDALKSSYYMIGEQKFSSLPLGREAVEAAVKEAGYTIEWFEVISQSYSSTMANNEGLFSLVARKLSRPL

On to `Nc1ncnc2c1ncn2[C@@H]1O[C@@H]2COP(O)(=S)O[C@H]2[C@H]1O` (some centres undefined), for which the results for the activity change, negative = cytotoxicity (in assay [1]; with HeLa; in the assay with SKOV3) were 2.93% [at 9.29 µM] (inactive), 5.24% [at 11.6 µM] (inactive) and 33.4% [at 11.6 µM] (inactive), respectively. The outcome in assay [2] and in [3] was “inactive [at 9.23 µM]” each time. Besides, the redox activity (% of DA3003) in [4] was -10% [at 11.5 µM] (inactive). Further, in the assay on HEK293, the outcome was “inactive”.

Regarding `C#C[C@]1(O)CC[C@H]2[C@@H]3CC[C@H]4Cc5nc6nc7ccccc7n6cc5C[C@]4(C)[C@H]3CC[C@@]21C`, the Potency is 20.6 µM (active) in assay [1], 12.9 µM (active) in assay [2], 11.5 µM (active) in [3] and 14.6 µM (active) in the assay with HEK293. Besides, the activity was -13.5% in [5], -21% in assay [7] and -31.4% in assay [8]. The activity change, negative = inhibition in assay [6] was -2.81%. Besides, the Potency result (in assay [4]; in the assay on HeLa) was “inactive” throughout.

Regarding `CN1CCC2=C(C1)c1ccccc1Cc1ccccc12`, the Potency result (in assay [1]; in assay [10]; in assay [4]; in the assay on CRL-7250; with HeLa; in the assay with SKOV3) was “inactive” each time. Further, in [9], the Potency was 0.477 µM (active). The outcome in the assay on HaCat [11] and in the assay with HACAT [12] was “inactive” in each case. For the same compound, the max response in the assay with KB-3-1 is -19% (inactive).

Consider `CCC1C2CC3C4N(C)c5ccccc5C45CC(C2C5O)N3C1O` (centres undefined), for which the Potency entry (in [1]; in assay [2]; in assay [3]; with HeLa; in the assay with SKOV3) was “inactive” in each case. The outcome with HEK293 was “inactive”.

For `CC1=CC(=O)[C@@H](O)[C@@]2(C)C1C[C@H]1OC(=O)[C@H](O)[C@@]3(O)[C@@H](C)[C@@H](O)[C@H](O)C2[C@@]13C` (some centres undefined), the Potency in assay [2] was 1.27 µM (active); in assay [3], 1.01 µM (active); in the assay on HEK293 it was 2.02 µM (active); in the assay with KB-3-1, 6.4 µM (active). Moreover, in assay [4], the Potency entry was “inactive”.

In the case of `CN(C(=O)C(c1ccccc1)c1ccccc1)[C@H](CN1CC[C@H](O)C1)c1ccccc1`, the Potency in [9] was 0.122 µM (active). Moreover, the Potency entry (in [10]; in assay [4]; in the assay on CRL-7250; in the assay with SKOV3) was “inactive” each time. In addition, the outcome with HaCat [11] and in the assay on HACAT [12] was “inactive” each time. For the same compound, in the assay on KB-3-1, the max response is -3.45% (inactive).

On to `CN1CCCCC1Cn1cc(C(=O)c2cc([N+](=O)[O-])ccc2I)c2ccccc21` (centres undefined), for which the Potency entry (in [1]; in [2]; in [3]; in [4]; with HeLa; in the assay with SKOV3) was “inactive” in each case. Moreover, the outcome in the assay with HaCat [11], in the assay with HACAT [12] and in the assay with NIH3T3 was “inactive” each time. In addition, the max response with KB-3-1 was 6.42% (inactive).

Consider `COC1CC(O[C@H]2CC[C@@]3(C)C(CCC4C3CC[C@]3(C)C(C5=CC(=O)OC5)CCC43O)C2)OC(C)C1OC1OC(COC2OC(CO)C(O)C(O)C2O)C(O)C(O)C1O` (some centres undefined), for which the Potency is 1.74 µM (active) in assay [1]; 0.975 µM (active) in [2]; 1.73 µM (active) in assay [3]; 1.74 µM (active) in the assay with HEK293; 2.76 µM (active) in the assay on KB-3-1; 2.82 µM (active) in the assay on HeLa. Also, the Potency in the assay with SKOV3 is 3.16 µM (active). Moreover, in assay [4], the redox activity (% of DA3003) is 16.1% [at 11.5 µM] (inactive).
